Source: PubChem BioAssay
Only some compounds are listed: those with a hit (about 7.4% of all), similar ones and a draw of the others.
Luciferase inh: inhibitors of firefly (Photinus pyralis) luciferase | P08659 | purified P. pyralis luciferase, luminescence, biochemical | Potency, µM (top dose mostly 115 µM), hits mostly inhibitors | actives 2.5% (n = 76,000) | AID 1347043; note: % is set by controls: 0 for no effect and ±100 for the full control effect; nearly all actives have a fitted effect of over 65% in size
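Cell-free enzyme assay, 10nM P. pyralis luciferase, luciferin and ATP each at 10uM. Inhibition profiled over a 6-point titration, read as luminescence.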
3T3 cytotox: kills NIH 3T3 cells; Potency, µM (doses to about 96.7 µM), for inactives: top-dose activity change, negative = cytotoxicity, most hits filed as inhibitors; AID 1345082; NIH 3T3 viability, CellTiter-Glo ATP luminescence, 48-72 h; actives 4.3% (n = 94,000); note: % is set by controls: 0 for no effect and ±100 for the full control effect; nearly all actives have a fitted effect of over 55% in size
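NIH 3T3 cells at 400 cells/well received 23 nL of compound by pintool and were incubated 48 or 72 h at 37 °C. Viability was read as ATP-coupled CellTiter-Glo luminescence.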
HEK293 tox: kills HEK 293 cells; Potency, µM (highest dose often 115 µM), inactives show top-dose activity change, negative = cytotoxicity, actives largely listed as inhibitors; actives 6.6% (n = 94,000); HEK 293 viability, ATP luminescence (CellTiter-Glo), 48-72 h; AID 1345083; note: % is set by controls: 0 for no effect and ±100 for the full control effect; nearly all actives have a fitted effect of over 60% in size
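Cells seeded first (HEK 293, 250 cells/well), then compound added by pintool. Incubation ran 48 or 72 hr at 37 degree Celsius. CellTiter-Glo was added and luminescence imaged after 10 min at room temperature.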
SNCA viab count: reduces viability of HEK-293 SNCA reporter cells | HEK-293-SNCA-luc viability, GF-AFC fluorescence, 24 h | Potency, µM (doses to about 57.1 µM), inactives show top-dose activity change, negative = cytotoxicity, usual class: cytotoxic | actives 0.12% (n = 150,000) | AID 1671193;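 note: 0% = DMSO-treated cells and -100% = medium-only wells without cells; nearly all actives have a fitted effect of over 30% in size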
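Cytotoxicity counterscreen: after 24 h compound treatment of genome-edited SNCA-luciferase HEK-293 cells, live-cell protease substrate GF-AFC read by fluorescence after 30 min; activity scaled between DMSO (0%) and medium-only (-100%), curves Hill-fitted.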
NPR1 antag: human Npr1 receptor antagonism | P16066 | HEK293 hNpr1 GloSensor cGMP, ANP-stimulated luminescence | Potency, µM (highest dose often 46.3 µM), inactives show top-dose activity change, negative = inhibition, usual class: inhibitors | actives 1.6% (n = 76,000); calls by dose curve; note: % is set by controls: 0 for no effect and ±100 for the full control effect; nearly all actives have a fitted effect of over 60% in size
Target sequence (P16066 whole entry, looked up): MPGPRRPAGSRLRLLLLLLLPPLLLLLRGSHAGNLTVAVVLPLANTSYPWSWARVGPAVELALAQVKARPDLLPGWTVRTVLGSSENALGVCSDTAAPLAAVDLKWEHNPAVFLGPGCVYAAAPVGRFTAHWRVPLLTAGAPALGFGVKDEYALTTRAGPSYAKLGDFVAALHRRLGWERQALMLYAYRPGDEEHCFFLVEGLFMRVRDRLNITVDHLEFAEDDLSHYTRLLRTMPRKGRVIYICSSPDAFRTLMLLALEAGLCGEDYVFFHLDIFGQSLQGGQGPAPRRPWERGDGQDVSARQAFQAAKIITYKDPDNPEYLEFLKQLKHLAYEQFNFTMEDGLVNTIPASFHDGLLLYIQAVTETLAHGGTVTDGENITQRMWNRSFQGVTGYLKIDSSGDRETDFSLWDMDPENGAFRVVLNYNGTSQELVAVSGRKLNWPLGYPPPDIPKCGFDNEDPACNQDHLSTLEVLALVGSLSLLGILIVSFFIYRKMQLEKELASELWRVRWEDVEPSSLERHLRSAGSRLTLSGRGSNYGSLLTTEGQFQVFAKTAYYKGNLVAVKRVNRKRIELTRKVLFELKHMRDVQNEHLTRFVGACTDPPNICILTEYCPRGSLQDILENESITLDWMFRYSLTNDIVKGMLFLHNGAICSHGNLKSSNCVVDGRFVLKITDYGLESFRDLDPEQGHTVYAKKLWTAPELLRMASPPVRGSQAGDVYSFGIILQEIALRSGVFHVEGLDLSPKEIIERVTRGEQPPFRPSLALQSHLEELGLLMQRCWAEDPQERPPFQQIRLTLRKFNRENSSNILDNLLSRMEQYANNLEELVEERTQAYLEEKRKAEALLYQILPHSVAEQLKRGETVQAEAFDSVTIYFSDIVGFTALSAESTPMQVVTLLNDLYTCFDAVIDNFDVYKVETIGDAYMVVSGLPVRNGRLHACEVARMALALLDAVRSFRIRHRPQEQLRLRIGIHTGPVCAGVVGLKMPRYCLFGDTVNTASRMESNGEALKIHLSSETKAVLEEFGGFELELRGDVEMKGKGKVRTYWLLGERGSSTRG
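HEK293 cells stably expressing human Npr1 and cGMP GloSensor pGS-40F, loaded 2 h with 2% GloSensor reagent, given compound 30 min at room temperature. Luminescence read before and 20 min after 0.1 nM hNppA.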
SNCA expr inh: inhibitors of alpha-synuclein (SNCA) gene expression; HEK-293 SNCA-luciferase knock-in, luminescence, 24 h; Potency, µM (highest dose often 57.2 µM), for inactives: at the top dose activity change, negative = inhibition, most hits filed as inhibitors; actives 0.17% (n = 140,000); AID 1671194;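 note: plate controls were DMSO cells for no effect and cell-free wells for full effect; nearly all actives have a fitted effect of over 45% in size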
Npr1 antag conf: hNpr1 antagonism, confirmation assay. shares compounds with NPR1 antag. Potency, µM (doses to about 57.6 µM), for inactives: at the top dose activity change, negative = inhibition, most hits filed as inhibitors. actives 76% (n = 1,400). HEK293 hNpr1 cGMP GloSensor luminescence, ANP-stimulated; calls by dose curve; note: nearly all actives have a fitted effect of over 70% in size
NPR2 antag: antagonizes human Npr2, subtype selectivity check. shares compounds with NPR1 antag. HEK293 hNpr2 GloSensor cGMP luminescence, CNP-stimulated. Potency, µM (top dose mostly 57.6 µM), for inactives: top-dose activity change, negative = inhibition, usual class: inhibitors. actives 67% (n = 1,400); calls by dose curve; note: nearly all actives have a fitted effect of over 70% in size
FLuc inh counter: FLuc enzyme inhibition, Npr1 counter-screen | purified FLuc enzyme, luminescence, Km substrate | Potency, µM (doses to about 57.6 µM), for the others: at the top dose activity change, negative = inhibition, hits mostly inhibitors | AID 1347047 | actives 0.7% (n = 1,400) | shares compounds with NPR1 antag; note: 0% is about no effect
GloSensor cGMP: counter-screen for Npr1 antagonists: GloSensor control cell line. HEK293 GloSensor cGMP, SNP-stimulated, luminescence. shares compounds with NPR1 antag. AID 1347051. Potency, µM (top dose mostly 57.6 µM), for inactives: at the highest dose activity change, negative = inhibition, hits mostly inhibitors. actives 69% (n = 1,400); calls by dose curve; note: % is set by controls: 0 for no effect and ±100 for the full control effect; nearly all actives have a fitted effect of over 70% in size
Active calls of the source: *; i = inactive; ? = inconclusive; . = no result shown; [ ] = another dose, or the depositor's remark. Unless noted, calls come from the whole dose curve; as a rule, active = well fitted curve in the direction sought with a large enough effect; inconclusive = small, poorly fitted or top-dose-only effect, or another doubt; inactive = no such curve, though single readings can be large; an effect the other way counts as inactive or inconclusive. Potency is the fitted concentration of half-maximal effect.

SMILES | Luciferase inh | 3T3 cytotox | HEK293 tox | SNCA viab count | NPR1 antag | SNCA expr inh | Npr1 antag conf | NPR2 antag | FLuc inh counter | GloSensor cGMP
Cc1nn2c(c1-c1ccccc1Oc1ccccc1)N(C(=O)Cc1ccc3c(c1)OCO3)CCC2 | i | ? | ? | -3% | 7.9µM* | -28% | 11µM* | 5.4µM* | -4% | -24%
Cc1ccc(CNC(=O)CCC2CCCN(S(=O)(=O)c3ccccc3F)C2)o1 (stereo not given) | . | -24% | ? | -6% | . | 14% | . | . | . | .
COc1ccc(-c2noc(CC3CCN(C(=O)c4ccccc4OC)CC3)n2)cc1 | i | ? | ? | -3% | 10µM* | ? | 14µM* | 14µM* | 0% | 12µM*
FC(F)(F)C1CN(c2ccnc3ccc(Cl)cc23)CCO1 (stereo not given) | i | ? | 40µM* | -14% | 11µM* | -30% | 22µM* | 22µM* | 0% | 22µM*
Cc1cc(F)cc(CN2CCc3nc(C(=O)NCC4CC4)oc3CC2)c1 | i | ? | ? | 3%[87.6 µM] | 22µM* | -25%[87.6 µM] | 31µM* | 28µM* | 4%[86.2 µM] | 28µM*
COc1cccc(-c2ccc(CN3CCCC3C(=O)NC3CCCC3)cc2)c1 (stereo not given) | . | ? | ? | -10% | . | -18% | . | . | . | .
O=C(NCc1cccc(C(F)(F)F)c1)c1nc2sccn2c1-c1cccnc1 | . | ? | ? | -16% | . | -17% | . | . | . | .
N#Cc1ccc(C(=O)NC2CCN(c3cc(-c4ccc(Cl)cc4)[nH]n3)CC2)cc1 | i | -20% | ? | -3% | ? | 26% | ? | ? | -2% | ?
O=C1NC2(CCN(Cc3ccc(OC(F)(F)F)cc3)C2)Oc2ccccc21 (stereo not given) | i | ? | ? | -5% | 8% | -29% | . | . | . | .
COCC(=O)N1CCCC(C(=O)N2CCC(c3nc4ncccc4[nH]3)C2)C1 (stereo not given) | . | -21% | 0% | 6% | . | 26% | . | . | . | .
COCCCNC(=O)CNC(=O)c1ccc(-c2cccc(C(F)(F)F)c2)cc1 | . | ? | ? | -7%[12.5 µM] | . | -6% | . | . | . | .
COCc1nc(-c2ccc(OC3CN(C(=O)NCc4ccc(OC)cc4)C3)cc2)no1 | i | ? | -32% | 4% | ? | 9% | 24µM* | ? | -2% | 19µM*
O=C(Cn1c(SCc2ccccc2F)nc2cccnc21)Nc1ccc(F)c(Cl)c1 | . | . | . | -6% | . | ? | . | . | . | .
CC(=O)C1CCC(=O)N1Cc1ccccc1 (stereo not given) | . | . | . | -25% | . | . | . | . | . | .
O=C(CC1CCCCC1)N1CCC(Cc2nc(-c3ccccc3)no2)CC1 | i | ? | ? | 19% | 10µM* | -32% | 14µM* | 15µM* | 0% | 9.7µM*
Nc1nc(NCc2ccc(Cl)cc2Cl)cc(C2CC(O)C2)n1 (stereo not given) | i | ? | ? | -23% | 7.1µM* | -11% | 11µM* | 19µM* | 4% | 9.7µM*
Cn1cnc(S(=O)(=O)N2CCCCC2c2noc(COCc3ccc(F)cc3)n2)c1 (stereo not given) | . | -16% | ? | 9% | . | 10% | . | . | . | .
CC1=NS(=O)(=O)N(C)C=C1C(=O)OCc1nc(-c2ccc(Br)cc2)no1 | i | ? | ? | ? | 10µM* | 28% | 11µM* | 14µM* | -12% | 11µM*
Cc1cc(=O)n(CC(=O)Nc2ccc(Br)cc2F)c(N2CCc3ccccc3C2)n1 | i | ? | ? | ? | ? | ? | -29% | ? | 0% | -16%
COCC(NC(=O)c1ccc2nc(C3CCCCC3)oc2c1)c1ccnn1C (stereo not given) | i | -24% | ? | -17% | ? | 25% | -29% | ? | 5% | -9%
O=C(CC(c1ccc(F)cc1)c1cn(Cc2ccccc2)c2ccc([N+](=O)[O-])cc12)N1CCOCC1 (stereo not given) | i | ? | ? | ? | 10µM* | ? | 24µM* | 24µM* | 0% | 19µM*
CCOC(=O)C1=CN(CC(=O)Nc2c(C)cc(C)cc2C)S(=O)(=O)N=C1C | i | -19% | ? | -5% | 11µM* | -17% | 24µM* | ? | 0% | 27µM*
COc1ccc(CN2C=C(C(=O)OCc3noc(-c4cccc(OC)c4)n3)C(C)=NS2(=O)=O)cc1 | i | ? | ? | -5% | ? | 13% | ? | -30% | 0% | ?
CC1=NS(=O)(=O)N(C)C=C1C(=O)OCc1nc(Cc2ccc(C)cc2)no1 | i | -22% | -27% | 9% | 11µM* | -10% | 22µM* | ? | 2% | 19µM*
Cc1ccc(C(=O)N2CCN(C(=O)c3nnn4c3COC(c3ccc(F)cc3)C4)CC2)cc1C (stereo not given) | i | ? | 45µM* | -23% | 11µM* | -17% | 27µM* | 22µM* | 0% | 24µM*
CC(C)c1nc(N(C)Cc2cc(-c3cccnc3)no2)c2cnn(C)c2n1 | i | ? | ? | 8% | -4% | 9% | . | . | . | .
CN1c2cc(C(=O)Nc3ccc(F)c(F)c3)ccc2C(=O)N2CCCCC21 (stereo not given) | ? | -29% | -16% | 16%[12.5 µM] | 3% | 70% | . | . | . | .
CCOC(=O)[C@H]1[C@@H](O)C(=O)N(Cc2ccccc2)C12CCN(C(=O)N(C)C)CC2 | . | ? | -14% | . | . | . | . | . | . | .
Cc1cnccc1CN(C)C(=O)c1cc(COc2ccc(-n3cncn3)cc2)on1 | i | ? | ? | -1% | 7.1µM* | 4% | 5.4µM* | 9.7µM* | 0% | 5.4µM*
